Publication PMC7819943, “Rice protein-binding microarrays: a tool to detect cis-acting elements near promoter regions in rice”
The full ranking holds about 68,000 sequences; the median of “fluorescence intensity (a.u.)” is about 9,100, and the highest 2% start at about 16,000. For the sample, the highest values were picked, then their nearest neighbours and some sequences at random.

These sequences were tested against OsWRKY34 (Oryza sativa, UniProt Q0JBA9 1-250) (assay: protein-binding microarray (RPBM); PBS, 2% BSA, 51.3 ng/ul salmon testes DNA, 50 uM zinc acetate, 200 nM TF, 25 C, 1 h; high values mean tight binding). Details: protein: recombinant; tags: N-terminal polyhistidine and DsRed monomer fusion (pET32a); label: CyDye5-dUTP incorporated in the synthesized complementary strand; 3' TTTTT single-stranded linker to array surface; dsDNA, one strand shown.
OsWRKY34, sequence (Q0JBA9 entry or part of it): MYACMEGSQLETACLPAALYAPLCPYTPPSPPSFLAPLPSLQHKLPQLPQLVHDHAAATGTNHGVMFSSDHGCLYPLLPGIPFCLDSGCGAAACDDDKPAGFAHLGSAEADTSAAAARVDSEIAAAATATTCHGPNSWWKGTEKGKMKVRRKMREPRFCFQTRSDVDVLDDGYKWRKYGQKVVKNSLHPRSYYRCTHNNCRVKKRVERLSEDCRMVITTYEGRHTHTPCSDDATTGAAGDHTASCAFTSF
Method in brief: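 For the binding signal, per-feature fluorescence intensity was read in arbitrary units on an Axon 4000B scanner. Before scanning, a 2% BSA-blocked custom Agilent array made double-stranded with Cy5-dUTP was washed after 1 h at 25 °C with 200 nM protein and 50 µM zinc acetate. The proteins were Ni–NTA-purified transcription factors with N-terminal polyhistidine and DsRed fusions, expressed in E. coli BL21-CodonPlus.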
For “CGTGTGGGTGGGTGGGTGGAGTGGACTGGTTTCTGTGAGCCGGAGTCACCTAGTGCAG”, the binding signal was 18500 fluorescence intensity (a.u.).
“TTGACCTTTTCTCACATGTTTAACCATTCGTCTTATTTAACGGAGTCACCTAGTGCAG” was tested, and the binding signal was 13500 fluorescence intensity (a.u.).
“CTTGCCATGGTGTTGATTTGGGGCGGGAAGAAGCATCGGGCGGAGTCACCTAGTGCAG” was tested, and the binding signal was 16800 fluorescence intensity (a.u.).
“CTTCTGCTGCTTCTCTCTCTCTCTCTGTGTCTAGTCTACCCGGAGTCACCTAGTGCAG” was tested, and the binding signal was 9420 fluorescence intensity (a.u.).
With “AATAGATGACGTTGTTGACTTTTTCTCATATGTTTGACCACGGAGTCACCTAGTGCAG” the binding signal was 13000 fluorescence intensity (a.u.).
In the case of “AGCTCGTGTGGTGTATGTTGTTGTGTGCTGCTAGCTAGCTCGGAGTCACCTAGTGCAG”, the binding signal was 10200 fluorescence intensity (a.u.).
“GATCCGCATCACTGATTCACTGCACTTCGCCCGCCGTCTGCGGAGTCACCTAGTGCAG” was tested, and the binding signal was 9810 fluorescence intensity (a.u.).
For “TTTTGAAATCCGCGCCTACTTTTTTCTTGTCTCTTCTGTGCGGAGTCACCTAGTGCAG”, the binding signal was 8400 fluorescence intensity (a.u.).
With “TCCTTCTGTCACCATTCGATTCCCAAACTCTCGCCGCCGCCGGAGTCACCTAGTGCAG” the binding signal was 9140 fluorescence intensity (a.u.).
With “TCATATATGAGTTTGTGGGTGTGGGTGTTTGCGAGCTTTTCGGAGTCACCTAGTGCAG” the binding signal was 30700 fluorescence intensity (a.u.).
“TGATTTATGAATTATGATTACTAATACTGTTTTTTGTCCTCGGAGTCACCTAGTGCAG” was tested, and the binding signal was 8780 fluorescence intensity (a.u.).
In the case of “CACTCGCCACCGCCGCCCACCCGCAACTGCCGCCGACTCCCGGAGTCACCTAGTGCAG”, the binding signal was 10800 fluorescence intensity (a.u.).
In the case of “TCAAACACGTACTAAAAAGTCAACGGTGTCAAACATTTTGCGGAGTCACCTAGTGCAG”, the binding signal was 15600 fluorescence intensity (a.u.).
In the case of “CGTGTCGAGCTCTGTCTCCTCGTCTTCATCCGCCGCTTCACGGAGTCACCTAGTGCAG”, the binding signal was 18100 fluorescence intensity (a.u.).
In the case of “CTTTTTTTTGATTTTTTTTATTTGTGGTTTGGATGTTTTTCGGAGTCACCTAGTGCAG”, the binding signal was 9280 fluorescence intensity (a.u.).
“TGGGTTTTATTTTCCCATTCTTTCGAGCTATTTTGACGGACGGAGTCACCTAGTGCAG” was tested, and the binding signal was 8220 fluorescence intensity (a.u.).
With “GCTTGGTCTATAAGTTGCTGCTCTGCCCTGCTCGGCCTCACGGAGTCACCTAGTGCAG” the binding signal was 12000 fluorescence intensity (a.u.).
In the case of “GGTTTGGGTTCCTCTCTCGTCTCGTCTGTTTTGTTTTCCCCGGAGTCACCTAGTGCAG”, the binding signal was 21900 fluorescence intensity (a.u.).
For “AATGGGTGTTTTTTTAGTTGTTGTGTGTGTTTGGACGATTCGGAGTCACCTAGTGCAG”, the binding signal was 10400 fluorescence intensity (a.u.).
With “GTTTGATCCATTACAGCTCCACATATATTGTGAAATCATTCGGAGTCACCTAGTGCAG” the binding signal was 10500 fluorescence intensity (a.u.).
With “TTGGGTTGGGTCTTGGGTTTGGTGGTTTGAATTTGGTGTGCGGAGTCACCTAGTGCAG” the binding signal was 13100 fluorescence intensity (a.u.).
With “TATTTTTGACTTTGGTCAAAGTCAAACTGTTTTAAGTTTGCGGAGTCACCTAGTGCAG” the binding signal was 17900 fluorescence intensity (a.u.).
“ATGCCGTTGACTTTTTAAAATATATTTGACCATTTCCTATCGGAGTCACCTAGTGCAG” was tested, and the binding signal was 21700 fluorescence intensity (a.u.).
With “GACGCTGTTGACTTTTTCTCACATGTTTGACCATTCGTCTCGGAGTCACCTAGTGCAG” the binding signal was 28900 fluorescence intensity (a.u.).
In the case of “ACCCGCCCCTGCTGCTCACCGCTCCAGCCTCCGCTCATCCCGGAGTCACCTAGTGCAG”, the binding signal was 8790 fluorescence intensity (a.u.).
“CTTGGGTTGGGCGGGAACTTGGGGAGGAATTATGGACTATCGGAGTCACCTAGTGCAG” was tested, and the binding signal was 16800 fluorescence intensity (a.u.).
“ATGCATTTCTTTTAGGATTTGTGATGTATTTTTCGTTTGACGGAGTCACCTAGTGCAG” was tested, and the binding signal was 9640 fluorescence intensity (a.u.).
With “TCCTCTCTCTCTCTCTCTCTCTCTCCTCCTTTGGAGTTGTCGGAGTCACCTAGTGCAG” the binding signal was 10500 fluorescence intensity (a.u.).
With “AGGTCGACGTGTATATGTTCGTCTTTCATATCTCTGCTCTCGGAGTCACCTAGTGCAG” the binding signal was 9640 fluorescence intensity (a.u.).
In the case of “CGACAAAATTCAACCGTAATTTCAACGTTTTCCTAACTTTCGGAGTCACCTAGTGCAG”, the binding signal was 8990 fluorescence intensity (a.u.).
With “ACTCCATATCGCTTCGCGATTTTTTGTTGACCAAATCAATCGGAGTCACCTAGTGCAG” the binding signal was 9610 fluorescence intensity (a.u.).
With “CACATATCGTTTAAATTTTCGACTTGACCGTTTTTCAATTCGGAGTCACCTAGTGCAG” the binding signal was 9550 fluorescence intensity (a.u.).
“TTGATCCTGCTTTTAGTTATAGTTTTTGTTAGGGTGTATTCGGAGTCACCTAGTGCAG” was tested, and the binding signal was 10100 fluorescence intensity (a.u.).
With “TTCATCGTAAACGTTACTTCTCGTTATAAATTGATTTTTTCGGAGTCACCTAGTGCAG” the binding signal was 10100 fluorescence intensity (a.u.).
With “CGGTGGTGGTGGTGGTGCCTTGGCTAGTTTGGCCGGCGCGCGGAGTCACCTAGTGCAG” the binding signal was 14300 fluorescence intensity (a.u.).
With “GTACGTACAACATTGTGTATCTGTTTTGTAAGTTATTAACCGGAGTCACCTAGTGCAG” the binding signal was 9710 fluorescence intensity (a.u.).
In the case of “ACTCACACTAGCTTGAAACTATCTGCGTACTCAAATTCAACGGAGTCACCTAGTGCAG”, the binding signal was 8080 fluorescence intensity (a.u.).
For “GATCGTTTCTATTCCTAATTCGTTTTCTTTATACTCCCTCCGGAGTCACCTAGTGCAG”, the binding signal was 11100 fluorescence intensity (a.u.).
For “GGATTGGTTTTGAGATTGTTCTGTCAGATGGGGATTGTTTCGGAGTCACCTAGTGCAG”, the binding signal was 12700 fluorescence intensity (a.u.).
“GTCTCCGCGCGCGCTCTCTCTTTCGTTCACTCTCGCTTTCCGGAGTCACCTAGTGCAG” was tested, and the binding signal was 14500 fluorescence intensity (a.u.).
With “AATAAGACGAAAAGTCAAACGTTTGTCAAAAAGTCAACGGCGGAGTCACCTAGTGCAG” the binding signal was 8290 fluorescence intensity (a.u.).
“TTGTATGATGCCGTTGATTTTTTTTGTCTAACGTTTAACCCGGAGTCACCTAGTGCAG” was tested, and the binding signal was 8360 fluorescence intensity (a.u.).
“ATATATATATATATATATATATATATATATAGTGGAATGACGGAGTCACCTAGTGCAG” was tested, and the binding signal was 12300 fluorescence intensity (a.u.).
With “TATTACTTCCTTCGTTTCAAAATGTTTGATACCGTTGACTCGGAGTCACCTAGTGCAG” the binding signal was 12000 fluorescence intensity (a.u.).
For “GGGAAAGTGGTTGGCGGATATTCTTGTTTTCTTTTTTTGTCGGAGTCACCTAGTGCAG”, the binding signal was 12500 fluorescence intensity (a.u.).
For “ACTTGATGTTCTTTCGTTCTTTCCTGCGAAAACGTCAGGCCGGAGTCACCTAGTGCAG”, the binding signal was 25600 fluorescence intensity (a.u.).
